Assay outcomes (PubChem)
Shown are actives, neighbours in structure and some others; about 7.5% of the full set was active somewhere.
RORg inh – ROR gamma (mouse) transcription inhibition; hit rate 5.4% among 310,000; AID 2551; Drosophila S2 Gal4-RORgamma UAS-luciferase reporter, 20 h; Potency, µM (titrated, usually from 53.6 µM), without a hit: at the highest dose activity change, negative = inhibition, most hits filed as inhibitors; P51450; also: potency is read from the fitted curve at half-maximal effect; nearly all actives have a fitted effect of over 60% in size
Target sequence (P51450 whole entry, looked up, the tested form may be a part): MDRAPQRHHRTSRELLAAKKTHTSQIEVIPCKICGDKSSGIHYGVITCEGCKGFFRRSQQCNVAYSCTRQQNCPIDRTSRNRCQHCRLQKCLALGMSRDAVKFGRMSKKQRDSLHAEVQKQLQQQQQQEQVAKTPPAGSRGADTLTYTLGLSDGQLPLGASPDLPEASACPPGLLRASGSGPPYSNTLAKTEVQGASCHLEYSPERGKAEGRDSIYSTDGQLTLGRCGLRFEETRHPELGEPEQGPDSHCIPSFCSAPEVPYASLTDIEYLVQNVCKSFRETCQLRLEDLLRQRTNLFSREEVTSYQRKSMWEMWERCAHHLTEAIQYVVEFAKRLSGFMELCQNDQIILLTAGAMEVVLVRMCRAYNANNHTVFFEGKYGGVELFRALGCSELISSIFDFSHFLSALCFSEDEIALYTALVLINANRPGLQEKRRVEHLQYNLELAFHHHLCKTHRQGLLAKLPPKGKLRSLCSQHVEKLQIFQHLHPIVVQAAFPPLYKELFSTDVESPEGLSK
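Drosophila Schneider cells stably carrying a metallothionein-driven Gal4 DBD–ROR gamma fusion and a UAS-Photinus luciferase reporter were exposed to compound for 1 hr, then induced with copper sulfate (700 uM final) for 20 hr at ambient temperature before luminescence reading.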
TSHR antagonist – human thyrotropin receptor antagonism. TSHR-expressing cells, TSH-stimulated cAMP HTRF, 2 h; active compounds read low. activity change, negative = inhibition, % at 11.5 µM. hit rate 0.2% among 330,000;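 active = activity change below a set negative limit, meaning inhibition stronger than a set level, cut at about -70% in these data; inconclusive = activity change between two set negative limits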
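TSHR-expressing cells were treated with compounds, then stimulated with TSH at EC80 (4nM final) for 2 hours at 37 deg C. Cellular cAMP was measured by HTRF competition between lysate cAMP and cAMP-d2 for a cryptate-labelled anti-cAMP antibody.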
B2AR arrestin – recruits beta-arrestin to the human beta2-adrenergic receptor; beta-arrestin recruitment to beta2AR, cell-based reporter; Potency, µM (series often up to 46.1 µM), inactives show top-dose activation, most hits filed as activators; hit rate 0.02% among 330,000; AID 492947;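 also: potency is read from the fitted curve at half-maximal effect; 0% = DMSO controls and full agonism = EC100 isoproterenol or metaproterenol; nearly all actives have a fitted effect of over 65% in size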
Gal4-VP16 FLuc – counter-screen for ROR gamma inhibitors: Gal4-VP16 reporter; Drosophila S2 Gal4-VP16 UAS-luciferase, luminescence, 20 h; Potency, µM (doses to about 53.6 µM), inactives show at the top dose activity, negative = inhibition, most hits filed as inhibitors; hit rate 3.5% among 310,000; AID 2546;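 also: Gal4-VP16 expression switched on by copper sulfate through the metallothionein promoter; potency is read from the fitted curve at half-maximal effect; nearly all actives have a fitted effect of over 50% in size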
ELG1 DNA repair – inhibitors of ELG1-dependent DNA repair in HEK293T cells; hit rate 2.3% among 330,000; HEK293T ELG1-luciferase reporter, luminescence, 16 h; DNA damage induced by 5-fluorouridine; Potency, µM (titrated, usually from 46.1 µM), for the others: at the highest dose activity change, negative = inhibition, actives largely listed as inhibitors; AID 504467; also: potency is read from the fitted curve at half-maximal effect; nearly all actives have a fitted effect of over 55% in size
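DMSO vehicle served as the neutral condition. Each well held 2,000 cells given 5-fluorouridine plus compound; after 16 hr at 37 °C/5% CO2, ONE-Glo was added and luciferase measured 30 min later.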
* hit, by the source's call; u = inconclusive; x = no result shown; ! = not confirmed by another sample; [ ] = dose if it differs, or a comment. Unless noted, calls follow the shape of the dose curve; as a rule, active = well fitted curve in the direction sought with a large enough effect; inconclusive = small, poorly fitted or top-dose-only effect, or another doubt; inactive = no such curve, though single readings can be large; an effect the other way counts as inactive or inconclusive. Unless noted, % is scaled to controls: 0 for no effect and ±100 for the full control effect.

SMILES	RORg inh	TSHR antagonist	B2AR arrestin	Gal4-VP16 FLuc	ELG1 DNA repair
COc1ccccc1C(=O)Nc1sc(C(=O)N2CCCC2)c(C)c1C#N	3.98µM*	u	-0.2%	7.94µM*	u
COC(=O)C/C=C\[C@@H](C)[C@@H](/C=N\O[C@@H](C)CN1CCCc2nc(C)c(C)cc21)NS(=O)(=O)c1ccc(C)cc1	2.4%[10 µM]	x	x	-1.2%[10 µM]	x
N/C(=N\NC(=O)c1cccc(F)c1)c1cc2ccccc2oc1=O	1µM*	6.5	4.2%	3.55µM*	u
CCN(CC)CCNC(=O)c1ccc2c(c1NCCO)C(=O)c1ccccc1C2=O	u	-21.7	-0.6%	-25.1%	13µM*
S=C(NCc1ccccc1)Nc1ccc(Oc2ccccc2)cc1	12.6µM*	-10.2	0.6%	14.1µM*	-19.5%
CC(=O)O[C@@]1(C(C)=O)CCC2C3C=C(Cl)C4=CC(=O)C5CC5[C@@]4(C)C3CC[C@]21C (some centres undefined)	0.5%	x	x	-6.5%	x
CN(C)C(=S)Nc1nc2ccccc2s1	0.501µM*	5.1	u	1.26µM*	u
O=C1C(Nc2ccc(O)cc2)=C/C(=N/S(=O)(=O)c2cccs2)c2ccccc21	11.2µM*	u	-0.2%	12.6µM*	6.51µM*
C/C(=N\N1C(=O)c2ccccc2NC1c1ccco1)c1ccccc1O (centres undefined)	0.355µM*	-8.2	0.6%	2.24µM*	u
CC(=O)N1CCC2(CC1)CCN(c1cccc(-c3ccccc3)c1)CC2	28.8%	x	x	-9.7%	x
Cc1nn(C2CCS(=O)(=O)C2)c(C)c1CN(C)C(=O)c1cccc(Cl)c1 (centres undefined)	x	8.5	-0.2%	x	-2.8%
S=C(Nc1ccccc1Cl)N1CCOCC1	-5.2%	4.3	-0.4%	u	1.5%
CC1(C)CCC(C)(C)c2cc(NC(=O)c3ccc(C(=O)O)cc3)ccc21	-24.1%	x	x	-23.4%	x
CN1/C(=C\C(=O)C[n+]2cccc(Br)c2)C(C)(C)c2ccccc21	11.2%	3.9	0.4%	12.6µM*	u
CC(=O)N1CCN(c2ccc([N+](=O)[O-])c(NCc3cccnc3)c2)CC1	8.0%	-11.8	0.0%	5.5%	19.9%
Cc1noc(C)c1COc1ccc(C(=O)Nc2ncccc2O)cc1	x	1.3	0.1%	x	u
COc1ccccc1-c1cc(-c2ccccc2)nc(SC(C(N)=O)c2ccccc2)c1C#N (centres undefined)	11.2µM*	36.8	2.9%	u	-1.1%
Cc1sc2ncnc(SCc3ccc(C(=O)O)cc3)c2c1C	-1.7%	1.3	0.5%	-20.6%	0.1%
CCN(CC(=O)NCCc1ccc(Cl)cc1)Cc1nc2ccccc2c(=O)[nH]1	2.24µM*	-2.4	0.0%	u	-4.6%
CC1=C(C(=O)OCc2ccccc2)C(c2ccc(C3CCCCC3)cc2)NC(=O)N1CCCCCC(=O)O (centres undefined)	16.6%	x	x	-6.8%	x
CC(=O)OCCN1C(=O)c2c(C)nc3ccc(S(=O)(=O)N4CCOCC4)cc3c2C1=O	-4.7%	x	x	5.1%	x
Cc1c(NC(=O)c2c(N)n(-c3ccccc3)c3nc4ccccc4nc23)c(=O)n(-c2ccccc2)n1C	1.0%	-6.0	-0.1%	-0.6%	0.8%
CCC(C)[C@H]1CNCCN1CCC12CC3CC(CC(C3)C1)C2 (some centres undefined)	x	26.0	-0.9%	x	u
Cc1ccccc1NS(=O)(=O)c1ccc2[nH]cc(C(=O)NC3CCCCC3)c(=O)c2c1	x	-13.4	0.0%	x	x
CCOC(=O)c1csc(N/N=C2\CCCc3ccccc32)n1	u	17.5	9.5%	-26.6%	-1.8%
SMILES	RORg inh	TSHR antagonist	B2AR arrestin	Gal4-VP16 FLuc	ELG1 DNA repair
Cc1cn(C2CC3OCC(NC(=O)C(Cc4ccccc4)NC(=O)OC(C)(C)C)C3O2)c(=O)[nH]c1=O (centres undefined)	-8.3%	x	x	-7.9%	x
CCN(Cc1ccccc1)S(=O)(=O)c1ccc(C(=O)Nc2nnc(C3CC3)o2)cc1	0.0%	1.5	0.2%	0.562µM*	11.6µM*
CCOC(=O)c1c(NC(=O)C2=C(C)NC(=S)NC2c2ccccc2C(F)(F)F)sc(C)c1C (centres undefined)	u	25.4	0.3%	3.55µM*	23.1µM*
COc1cc(/C=N/NC(=O)c2cccc(S(=O)(=O)N3CCOCC3)c2)cc(OC)c1O	-3.1%	2.4	0.1%	5.2%	-3.2%
Cc1nn(C)c(C)c1CN(Cc1nc(-c2cc(F)ccc2F)oc1C)C1CC1	28.2µM*	-14.0	-1.1%	-8.6%	-25.4%
O=C(NC(=S)NC1CCCCC1)c1ccccc1	5.01µM*	-22.0	5.6%	7.08µM*	u
CN(C)S(=O)(=O)N1CCN(c2ccnc3cc(Cl)ccc23)CC1	14.1%	-120.2*	-0.1%	-4.1%	u
CC(=O)c1ccc(NC(=S)NCCc2cccc(Cl)c2)cc1	17.8µM*	-1.2	-0.9%	u	u
CCC(CO)Oc1cc(NC(=O)c2ccccc2F)c2ncn(C(C)C)c2c1 (centres undefined)	x	54.6	13.3%	x	5.17µM*
CCC1COC(c2cccn2Cc2ccccc2Cl)=N1 (centres undefined)	8.91µM*	3.5	0.0%	4.3%	-0.7%
O=C(Nc1ccncc1)c1cc(-c2cccc(Br)c2)nc2ccccc12	x	u	-0.6%	x	u
CCCNC(=S)N1CCN(C(c2ccccc2)c2ccccc2)CC1	11.2µM*	-2.7	-0.8%	17.8µM*	1.8%
COC(=O)c1ccc(CNC(=O)/C=C/c2cc([N+](=O)[O-])ccc2OC(F)F)cc1	36.3%	10.0	-0.1%	0.0%	10.3µM*
Cc1ccc(/C=[N+](\[O-])c2ccc(N(C)C)cc2)c2nsnc12	5.01µM*	-7.8	-0.3%	u	u
O=C(C1CCN(S(=O)(=O)c2cccc3nsnc23)CC1)N1CCn2c1nc1ccccc12	-7.4%	-11.5	-0.9%	-6.2%	6.51µM*
C=CCOc1c(Cl)cc(CNc2ccc(C)c(Cl)c2)cc1OC	10.5%	-1.3	0.0%	-3.0%	17.3%
CC(C)Nc1cccnc1N1CCN(C(=O)c2cc3cc(NS(C)(=O)=O)ccc3[nH]2)CC1	u	x	x	6.8%	x
CCC[C@H]1COCCS(=O)(=O)N1Cc1ccc(Br)cc1	-7.2%	-4.5	0.4%	-15.1%	10.5%
Cn1cc(CNCCCn2ncc3ccccc32)c(-c2ccccc2F)n1	27.6%	11.8	-0.8%	-8.3%	-1.6%
CCOC(=O)c1c(NC(=S)Nc2ccc(F)cc2)sc2c1CCC2	10µM*	-8.6	0.2%	u	14.8%
CCCNC(=S)Nc1cccc(C(F)(F)F)c1	10µM*	4.6	-0.3%	u	-11.9%
CC(C)(C)c1csc(N/N=C/c2ccc(O)cc2)n1	0.562µM*	-2.2	-4.5%	1µM*	u
